High-throughput results as filed in PubChem BioAssay.
Only some compounds are listed: those with a hit (about 11% of all), similar ones and a draw of the others.
AMA1-RON2 inh: AMA1-RON2 (P. falciparum) interaction inhibition | AlphaScreen AMA1-biotinylated RON2 peptide binding | Potency, µM (top dose mostly 58.2 µM), for inactives: at the highest dose activity change, negative = inhibition, most hits filed as inhibitors | actives 0.2% (n = 360,000);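 further: 0% = vehicle wells and -100% = peptide control; nearly all actives have a fitted effect of over 45% in size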
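AMA1 (3D7) with his tag at 25 nM final met compounds first, then biotinylated RON2 peptide at 25 nM; detection used donor plus acceptor beads, 10 µg/mL apiece, read by AlphaScreen after 30 min at room temperature.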
Pf growth 96h: P. falciparum growth inhibition at 96 hours | Potency, µM (doses to about 28.7 µM), without a hit: at the top dose activity change, negative = inhibition, actives largely listed as inhibitors | actives 6.9% (n = 320,000) | P. falciparum luciferase reporter growth, 96 h; further: on the % scale 0 is the no-effect control and ±100 the full control effect
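Infected RBCs, 2% Hct / 0.05% parasitemia final; luciferase-reporter P. falciparum; cpd 96 h, 37 C, 5% CO2; luciferase detection reagent; luminescence.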
NS1 inh: influenza NS1 inhibition | actives 0.4% (n = 270,000) | Potency, µM (doses to about 46.1 µM), inactives show at the highest dose activity, positive = more growth; calls by dose curve; further: actives are rising curves; nearly all actives have a fitted effect of over 50% in size
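Recovery from NS1-induced slow growth read by OD600 in budding yeast switched to galactose assay medium (pH 6.0, -URA) at 1:100 dilution. Compound 23 nl per well; the matching strain lacking NS1 serves as control.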
Sm TGR block: S. mansoni TGR enzyme inhibition; purified TGR, DTNB reduction, TNB absorbance 405 nm; actives 3% (n = 360,000); AID 485364; Potency, µM (top dose mostly 114 µM), inactives show at the top dose activity change, negative = inhibition, hits mostly inhibitors; Q962Y6; further: on the % scale 0 is the no-effect control and ±100 the full control effect; nearly all actives have a fitted effect of over 60% in size
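Kinetic colorimetric format: TGR-catalysed, NADPH-driven DTNB reduction monitored via TNB absorbance. Enzyme dispensed at 20 nM; compound exposure 15 min at room temperature before reaction start.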
Pf growth 48h: inhibits P. falciparum growth in the first generation, 48 h. P. falciparum luciferase growth in erythrocytes, 48 h. Potency, µM (highest dose often 28.7 µM), for the others: at the highest dose activity change, negative = inhibition, usual class: inhibitors. actives 5.9% (n = 310,000); further: on the % scale 0 is the no-effect control and ±100 the full control effect
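Read-out is firefly luciferase luminescence from an integrated reporter in P. falciparum, so falling signal marks reduced parasite growth. Infected erythrocytes were at 2% hematocrit and 0.1% parasitemia (final) in Albumax-supplemented RPMI 1640.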
Numbers without * were called inactive; i = inactive; u = inconclusive; x = no result shown; [ ] = remark or other dose. Unless noted, the call rests on the fitted dose curve; in most records, active means well fitted curve in the direction sought with a large enough effect; inconclusive means small, poorly fitted or top-dose-only effect, or another doubt; inactive means no such curve, though single readings can be large; an effect the other way counts as inactive or inconclusive. Potency means the concentration at half of the fitted maximal effect.

SMILES | AMA1-RON2 inh | Pf growth 96h | NS1 inh | Sm TGR block | Pf growth 48h
COc1cc(/C=C/C(=O)CC(=O)/C=C/c2ccc(O)c(OC)c2)ccc1O | 85% | u | 3% | u | u
O=C1C=CC(=O)N1CCNc1ncc(C(F)(F)F)cc1Cl | -4% | 0% | -50% | 0.4µM* | 6%
C/C=C/c1ccc(OCCCNC2CCCC2)c(OC)c1 | -16% | x | -3% | -24% | u
CCc1nc2c(c(=O)[nH]1)C(CC)(CC)Cc1ccccc1-2 | -14% | -4% | 4% | -2% | 0%
COc1cccc(Oc2ccc(S(=O)(=O)N3CCCC3)cc2[N+](=O)[O-])c1 | -15% | u | 4% | -2% | 10µM*
COc1ccc(CCNC(=O)C(C)n2nc(C)n3c(cc4occc43)c2=O)cc1OC (stereo not given) | -6% | 13µM* | -4% | -6% | 2%
Cc1ccc(CSCC(=O)Nc2cc(S(=O)(=O)N3CCOCC3)ccc2OC(C)C)cc1 | -5% | 6.6µM* | x | -5% | 10µM*
Nc1c(C(=O)N2CCOCC2)sc2nc(N3CCOCC3)c3c(c12)CCCC3 | -2% | 4% | 8% | -17% | u
O=C(NCc1ccc(Cl)cc1)c1cc2c(s1)CS(=O)(=O)C2 | 11% | -6% | 15% | -5% | 14%
CCN(CC)S(=O)(=O)c1cc(NC(=O)c2ccc(Br)s2)ccc1C | -13% | 15µM* | 12% | 12% | u
NC(=O)c1ccsc1N | x | -33% | 5% | 6.3µM* | 0%
Cc1cc(C)cc(OCC(=O)Nc2c(C)ccc3nsnc23)c1 | x | x | x | 6% | x
CC(=O)Nc1ccc(-c2ccnc3c2CC(C)(C(=O)Nc2ccc(F)c(Cl)c2)O3)cc1 (stereo not given) | 3% | x | x | x | x
Cc1ccc(-c2cc(C(=O)Nc3ccc(S(=O)(=O)Nc4cc(C)on4)cc3)c3ccccc3n2)c(C)c1 | -7% | 7.4µM* | 16% | 8% | u
O=C(N/N=C/c1ccc(Cl)c([N+](=O)[O-])c1)c1cnccn1 | 14% | 5% | -6% | -5% | -2%
CCOC(=O)c1ccccc1NC1c2ccccc2C(=O)N1C1CCN(C(=O)OCC)CC1 (stereo not given) | 2% | u | -74% | -1% | 1.7µM*
C[N+](C)(CCOc1ccccc1)Cc1ccccc1 | -7% | x | x | x | x
CCc1cccc(OCC(=O)Nc2ccccc2N2CCCC2)c1 | -24% | u | x | 0% | u
CCc1c(C)nc2cc(-c3ccc(OC)c(OC)c3)nn2c1N1CCCC1 | -2% | 0% | -66% | 1% | 13µM*
O=C(CSc1nc2ccccc2nc1N1CCOCC1)N1CCN(c2ccccc2)CC1 | -18% | u | -16% | 3% | 9.3µM*
O=C(COc1cc(O)c2c(=O)cc(-c3ccccc3)oc2c1)c1cccc([N+](=O)[O-])c1 | 3% | 0% | 7% | -12% | 4.1µM*
CCOC(=O)C1(N(CC)CC)Sc2cc(C)ccc2NC1=O (stereo not given) | 0% | 5.9µM* | -25% | 13% | u
Fc1cc(F)cc(-c2c(-c3ccccc3)ncc3ccc(F)cc23)c1 | -1% | u | x | 45µM* | u
Cc1ccc(NC(=O)CCCN2C(=S)NC(C)(C)CC2C)cc1 (stereo not given) | -14% | 0% | x | 4% | 3%
C[C@H](NC(=O)c1ccccc1Cl)C(=O)OCC(=O)NNC(=O)c1cccs1 | 28% | 36% | x | 4% | 46%
SMILES | AMA1-RON2 inh | Pf growth 96h | NS1 inh | Sm TGR block | Pf growth 48h
Cc1nc2sccn2c1-c1nc(C2CC2)c(C(=O)c2ccc3c(c2)NC(=O)CO3)s1 | x | x | -2% | x | x
COc1ccc(N2C(=O)NC(NS(=O)(=O)c3ccc(NC(C)=O)cc3)(C(F)(F)F)C2=O)cc1 (stereo not given) | -10% | 9.3µM* | 1% | 0% | 0%
COc1ccc2ccccc2c1/C=N/NC(=S)Nc1cc(S(=O)(=O)N2CCOCC2)ccc1N1CCOCC1 | 63% | 1.7µM* | u | -1% | 5.2µM*
CC(=O)OCCCNc1cc(Sc2nc3ccccc3s2)c2nonc2c1[N+](=O)[O-] | 8% | 28% | -6% | 0.1µM* | 6%
CC(C)N(C)Cc1cn(C)nc1-c1ccc(Oc2ccccc2)cc1 | 6% | 5.2µM* | 5% | -11% | -8%
CCN1CCN(C(c2ccccc2Cl)c2c(O)cc(C)n(Cc3ccco3)c2=O)CC1 (stereo not given) | x | x | x | 4µM* | x
O=C(Nc1ccc(F)cc1F)N1CCN(CCc2ccccc2)CC1 | 3% | 27% | 1% | -2% | 2.3µM*
CCOc1ccc2oc(=O)cc(CN3CCN(C(=O)c4ccc(Cl)cc4)CC3)c2c1 | x | x | x | -7% | x
O=C(N/N=C/c1ccco1)C1CCCC1 | 33% | -4% | 0% | -16% | 14%
Cc1oc(-c2ccc(Cl)cc2)nc1CS(=O)CC(=O)NCCc1ccccc1 (stereo not given) | x | x | x | 22µM* | x
N#CCCC(CCC#N)(CCC#N)c1cc[n+](CCc2ccccn2)cc1 | -1% | 57% | x | -8% | 5%
Cc1onc(-c2ccccc2)c1C(=O)OCC(=O)Nc1cccc(Cl)c1 | 1% | u | x | 0% | 12µM*
O=[N+]([O-])c1cc(Cl)c2cccnc2c1O | u | -27% | -74% | x | -6%
Oc1cc(-c2ccc(N3CCCCC3)nc2)cc2cccnc12 | x | 2.9µM* | x | -12% | 4.1µM*
CC(=O)Nc1ccc(S(=O)(=O)N2CCN(CCN3CCOCC3)CC2)cc1Cl | 13% | 15% | 5% | 9% | 2.1µM*
C#CC[N+]1(CC#Cc2ccccc2)CCCCC1 | -10% | 0% | x | u | u
CCn1cc(CN2CCc3c([nH]c4ccccc34)C2c2ccc(F)c(OC)c2)c(C)n1 (stereo not given) | -9% | u | -1% | -10% | 12µM*
CC(=O)N1CCc2c(sc(NC(=O)CSc3ccc(C)cc3)c2-c2nc3ccccc3s2)C1 | x | x | x | 6% | x
O=C(N1CCN(c2cccc(Cl)c2)CC1)C1(c2cccs2)CCOCC1 | -7% | u | -6% | -2% | -28%
O=C(CSc1ccc2ccccc2c1)N1CCN(c2ccc(O)cc2)CC1 | -10% | 3% | -9% | 50µM* | 6%
